Assay results reported in PubChem BioAssay (NCI).
“And” between values parts separate entries of the source, which are not always exact repeats. Identical values can stand only once. The panel holds about 79,000 compounds, 15% with a hit somewhere; the sample as a whole holds those more often. Where a structure was tested more than once in an assay, its records may differ in their call. The source made the active and inactive calls. No stated cut-off is given here; in the data, active means growth inhibition above about 70%; inactive means the rest.

Tests used:
[1] = NCI Yeast Anticancer Drug Screen. Data for the rad50 strain (AID 155);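 further: 0% = growth of vehicle-only cultures of the same strain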; conditions: S. cerevisiae rad50 strain growth inhibition; at 50.0 µM; stronger effect = higher value
Summary of the method: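 Readout: growth inhibition relative to vehicle-treated cultures. Compound exposure was carried out in a genetically defined yeast strain deficient in DNA damage repair.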

[2] = NCI Yeast Anticancer Drug Screen. Data for the mec2-1 strain (AID 157); conditions: S. cerevisiae mec2-1 strain, at 50.0 µM, stronger effect = higher value
Summary of the method: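 mec2-1 yeast strain, carrying an alteration in DNA damage repair or cell cycle control, was exposed to compounds; growth inhibition was measured relative to vehicle-treated controls.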

[3] = NCI Yeast Anticancer Drug Screen. Data for the sgs1 mgt1 strain (AID 161);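 further: 0% = growth of cultures given vehicle only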; conditions: S. cerevisiae sgs1 mgt1 strain, at 50.0 µM, stronger effect = higher value
Summary of the method: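 Compounds are added to genetically altered yeast, and growth is compared with cultures given vehicle alone to give percent inhibition.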

[4] = NCI Yeast Anticancer Drug Screen. Data for the cln2 rad14 strain (AID 165);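 further: 0% = growth equal to vehicle treated cultures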; conditions: S. cerevisiae cln2 rad14 strain, at 50.0 µM, stronger effect = higher value
Summary of the method: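 Yeast carrying cln2 and rad14 alterations (cell cycle control and DNA damage repair) were exposed to compounds. Growth inhibition was measured against vehicle-treated controls.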

[5] = NCI Yeast Anticancer Drug Screen. Data for the bub3 strain (AID 167); conditions: S. cerevisiae bub3 mutant strain, at 50.0 µM, stronger effect = higher value
Summary of the method: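 Readout: yeast growth inhibition, expressed relative to vehicle-only wells. The test organism is a mutant strain from a panel with lesions in DNA repair or checkpoint genes.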

[6] = NCI Yeast Anticancer Drug Screen. Data for the mlh1 rad18 strain (AID 175); conditions: S. cerevisiae mlh1 rad18 strain growth inhibition; at 50.0 µM; stronger effect = higher value
Summary of the method: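 Growth inhibition of the yeast strain was measured after compound exposure and expressed relative to vehicle-treated controls. The strain carries defined defects in DNA damage repair.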

Measured: growth inhibition

NC(=O)c1c([N+](=O)[O-])ccc(N(CCCl)CCCl)c1[N+](=O)[O-]
inactive: [1] -5.1% | [2] 1.25% | [3] -12.9% | [4] 4.75% | [5] -5% | [6] -6.05%

Cc1nc(N)nc(N)c1CCCOc1ccc(NC(=O)c2cccc(S(=O)(=O)F)c2)cc1
inactive: [1] 33.2% | [2] 25.9% | [3] 15.4% | [4] 19.2% | [5] -4.45% | [6] 30.4%

[CH3][Sn]1([CH3])[O]C(=O)c2ccccc2C(=O)[O]1
inactive: [1] 6.8% | [2] 15.7% | [3] 23.6% | [4] -13.4% | [5] -13.4% | [6] -13.8%

C[n+]1ccccc1-c1ccc[n+](CCCC[n+]2cccc(-c3cccc[n+]3C)c2)c1
inactive: [1] -8.5% | [2] -1.8% | [3] -7.5% | [4] -25.6% | [5] -8.65% | [6] 20%

c1ccc(P(CCP(CCP(c2ccccc2)c2ccccc2)c2ccccc2)CCP(c2ccccc2)c2ccccc2)cc1 (stereo not drawn)
inactive: [1] -5.15% and 0.15% and 8.05% | [2] -5.7% and 34.8% and 10.3% | [3] -18.6% and 18.4% and -0.95% | [4] -8.05% and -20.2% and 7.15% | [5] 0.45% and 2.95% and 21.9% | [6] -5.95% and 29.8% and 11.2%

O=c1[nH]c2ccc([As](=O)(O)O)cc2[nH]1
inactive: [1] -8.7% | [2] -1.1% | [3] -0.95% | [4] -5.2% | [5] 13.7% | [6] 8.55%

CN1CCc2ccc(O)cc2C1
inactive: [1] 16.3% | [2] 5.6% | [3] 3.95% | [4] -7.5% | [5] 15.7% | [6] 10.6%

c1ccc(-c2cccc(-c3ccccc3)c2)cc1
inactive: [1] 30.1% | [2] 15.3% | [3] 31.3% | [4] -0.6% | [5] 24.6% | [6] 44%

O.[Co].[NH2-].[NH2-].[NH2-].[NH2-].[NH2-]
inactive: [1] 27.9% | [2] -27.1% | [3] 36.2% | [4] 12.8% | [5] 24.2% | [6] 33.4%

NC(=O)CCCc1ccc([As]=O)cc1 (stereo not drawn)
inactive: [1] -8.7% | [2] -11.9% | [3] -8.85% | [4] -27.1% | [5] -0.25% | [6] 9.75%

O=C1C2CCN(CC2)C1(CO)CO
inactive: [1] -4.4% | [2] -4.25% | [3] -26.6% | [4] -58.1% | [5] -30.4% | [6] -20.2%

CC1(C)OP(=O)(O)C=C1[Se]c1ccccc1
inactive: [1] 19.2% | [2] 11.2% | [3] 24.4% | [4] 4.95% | [5] -3.2% | [6] 26.6%

C#CCOC(C(=O)OC1CCN(C)CC1)(c1ccccc1)c1ccccc1
inactive: [1] -3.5% | [2] -11.8% | [3] -6.45% | [4] -36.9% | [5] 0.3% | [6] -1.95%

c1ccc([C@H]2N[C@@H]2c2ccccn2)cc1
inactive: [1] 22.6% | [2] 32.5% | [3] 32.5% | [4] -4.35% | [5] 19.5% | [6] 13.2%

CCc1cccc(C(C)C)c1NC(=O)C(=O)C1C(=O)NC(=O)NC1=O
inactive: [1] -40.1% | [2] -12.2% | [3] -9.45% | [4] 18.1% | [5] -10.6% | [6] -31.4%

CC(=O)O/C=C(/C=C/OC(C)=O)C(C/C=C(\C)C#CC=C(C)C)OC(C)=O (stereo not drawn)
inactive: [1] 4.95% | [2] -13.7% | [3] 0.8% | [4] -2.2% | [5] 5.5% | [6] -0.1%

O=C(OC1CN2CCC1CC2)N(c1ccccc1)c1ccccc1 (stereo not drawn)
inactive: [1] 2.35% | [2] 0.25% | [3] -4.1% | [4] -4.75% | [5] 3.5% | [6] 13.3%

OC1=C2CCCCCC2=[N+]2CCCCC2C1 (stereo not drawn)
inactive: [1] 19.1% | [2] 33.6% | [3] 52.5% | [4] -1.6% | [5] 32.2%
active: [6] 70.8%

CCOP(=O)(NC12CC3CC(CC(C3)C1)C2)OCC
inactive: [1] -1.5% | [2] 8.2% | [3] -7.5% | [4] 5.25% | [5] 19.6% | [6] -18.2%

[Se]=[Nb]=[Se]
inactive: [1] -5.8% | [2] -6.55% | [3] -18.3% | [4] -5.1% | [5] -27.1% | [6] -28.5%

CCOP(=O)(OCC)C(C#N)OC(C)(C)C (stereo not drawn)
inactive: [1] 4.4% | [2] 20.4% | [3] 12.2% | [4] -0.25% | [5] 10.3% | [6] 2.35%

CC1CNC2C(=O)NC(=O)NC2N1 (stereo not drawn)
inactive: [1] 3.15% | [2] 1.95% | [3] -10.2% | [4] -5.25% | [5] 5.2% | [6] -4.7%

CCCC(=O)OCC[N+](C)(C)C
inactive: [1] -1.35% and 12.7% | [2] -21.9% and -18.6% | [3] -10.7% and 25.4% | [4] 18.9% and 5.95% | [5] -12.1% and 6.6% | [6] 4.05% and 18.2%

CCOC(=O)CC(=Nc1cc(C)on1)N(CC)CC
inactive: [1] 0.95% | [2] -19.2% | [3] 6.3% | [4] 9.95% | [5] -9.75% | [6] -17.1%

C/C=C1/CN2CCC34c5ccccc5N(C)C23C2CC1C4(C(=O)OC)C(O)O2 (stereo not drawn)
inactive: [1] -31% | [2] -31.8% | [3] -24.7% | [4] -4.2% | [5] -8.4% | [6] -58.9%

CS(=O)(=O)CS(=O)(=O)OCCF
inactive: [1] 5% | [2] -12.4% | [3] -10.6% | [4] -9.55% | [5] -29% | [6] -33.2%

COc1ccc2c(c1O)-c1cc(O)cc3c1C(C2)NCC3 (stereo not drawn)
inactive: [1] 13.7% | [2] 21.8% | [3] -12.5% | [4] 7.25% | [5] 8.65% | [6] 30.9%

O=C(O)c1cc(C(=O)O)cc(S(=O)(=O)F)c1
inactive: [1] 13.5% | [2] 3.75% | [3] 19.6% | [4] 10.6% | [5] -4.05% | [6] 7.5%

COc1cc(N=Nc2cccc(C(=O)O)c2)ccc1N(CCCl)CCCl
inactive: [1] -12.4% | [2] -16.4% | [3] -30.9% | [4] 17.7% | [5] -3.3% | [6] -23.3%

CCOC(=O)C1=C(OC(OCC)C(CC)[Se]c2ccccc2)CCC1 (stereo not drawn)
inactive: [1] 50.4% | [2] 10.6% | [3] 40% | [4] 22.4% | [5] 22.7% | [6] 39.9%

CC12CC(=O)C3C(CCC4CC=CCC43C)C1CCC2=O (stereo not drawn)
inactive: [1] 22.1% | [2] -12.5% | [3] 28.1% | [4] 5.8% | [5] 10% | [6] 24.5%

CC[C@@]1(O)C(=O)OCc2c1cc1n(c2=O)Cc2c-1nc1ccccc1c2C=Nc1ccc(N[C@@H]2c3cc4c(cc3[C@@H](c3cc(OC)c(O)c(OC)c3)[C@H]3C(=O)OC[C@@H]32)OCO4)cc1
46% (inactive) and 81.2% (active): [6]
54% (inactive) and 77.9% (active): [4]
50.3% (inactive) and 83.3% (active): [5]
69.9% (inactive) and 80.4% (active): [3]
active: [2] 71.6% and 76.7%
49.7% (inactive) and 82.5% (active): [1]

CCCCSCCC(N)P(=O)(O)O (stereo not drawn)
inactive: [1] -68.8% | [2] -62.4% | [3] -42.4% | [4] 2.8% | [5] -15.2% | [6] -44.1%
